From PubChem BioAssay (Tox21)
Results filed as inconclusive are left out. Activity calls are given as the source filed them. Unless noted, calls follow the shape of the dose curve; as a rule, active = well fitted curve in the direction sought with a large enough effect in the repeat runs; inconclusive = weak or mixed curves; inactive = no such curve, though single readings can be large; an effect the other way counts as inactive or inconclusive.

Assays:
[1] = target: Retinoic acid receptor RXR-alpha (Homo sapiens) (UniProt P19793); assay: qHTS assay to identify small molecule agonists of the RXR signaling pathway (AID 1159527; calls by dose curve; also: nearly all actives have a fitted effect of over 35% in size)
Outline: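 Reporter activation is measured as beta-lactamase activity via FRET substrate cleavage (emission 460/530 nm) in HEK 293T cells expressing an RXR-alpha-driven bla construct, following 16 hr compound exposure at 37 C.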

[2] = qHTS assay to identify small molecule agonists of the RXR signaling pathway - cell viability counter screen (AID 1159529); also: series mostly up to about 77 µM; nearly all actives have a fitted effect of over 50% in size
Outline: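 Tox21 10K compounds were tested for cytotoxicity against GeneBLAzer RXR-alpha HEK 293T cells grown in 2% charcoal-stripped FBS. Exposure lasted 16 hr at 37 C, 5% CO2; viability read by CellTiter-Glo luminescence.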

[3] = qHTS assay to identify small molecule antagonists of the retinoid acid receptor (RAR) signaling pathway - cell viability counter screen (AID 1159551); also: nearly all actives have a fitted effect of over 35% in size
Outline: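 C3RL4 RARE-luciferase cells, 1,000/well, incubated overnight, then dosed with compound plus 1 uM retinol (final). After 6 hr at 37 C, viability read by CellTiter-Glo ATP luminescence following 30 min at room temperature.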

[4] = qHTS assay to identify small molecule antagonists of the retinoic acid receptor (RAR) signaling pathway (AID 1159552; also: nearly all actives have a fitted effect of over 50% in size)
Outline: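 Overnight-plated C3RL4 reporter cells get compound, then retinol to 1 uM final; plates sit 6 hr at 37 C, 5% CO2. A luciferase reagent is added and light output recorded after 30 min at room temperature.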

[5] = qHTS assay to identify small molecule agonists of the retinoic acid receptor (RAR) signaling pathway (AID 1159553)
Outline: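 C3RL4 RARE-luciferase cells were seeded at 1,000/well and grown overnight at 37 C, then exposed to compounds for 6 hr at 37 C, 5% CO2. Luciferase reagent was added and luminescence was read after 30 min at room temperature.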

[6] = qHTS assay to identify small molecule antagonists of the estrogen related receptor (ERR) signaling pathway from Tox21 library - cell viability counter screen (AID 1224834); also: nearly all actives have a fitted effect of over 30% in size
Outline: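 ERR reporter cells, 2,000 per well, rested 6 h, then exposed to compound in DMSO for 17.5 hours at 37 C. Viability read as fluorescence after 30 min with CellTiter-Fluor.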

[7] = target: Luciferin 4-monooxygenase (Photinus pyralis) (UniProt P08659); assay: qHTS assay to identify small molecule inhibitors of firefly luciferase (AID 1224835); also: series mostly up to about 120 µM; nearly all actives have a fitted effect of over 25% in size
Outline: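 Quantitative HTS format; KM concentrations of both substrates. Purified P. pyralis FLuc activity quantified from luminescence images.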

[8] = qHTS assay to identify small molecule agonists of the constitutive androstane receptor (CAR) signaling pathway - cell viability counter screen (AID 1224836); also: series mostly up to about 92 µM; nearly all actives have a fitted effect of over 45% in size
Outline: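 Fluorescence from CellTiter-Fluor indicates live cells after 23 h exposure. The human hepatoma line expresses hCAR and a CYP2B6-2.2kb reporter. Incubation medium contains 0.75 uM PK11195 (final).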

[9] = qHTS assay to identify small molecule antagonists of the constitutive androstane receptor (CAR) signaling pathway - cell viability counter screen (AID 1224837); also: series mostly up to about 92 µM; nearly all actives have a fitted effect of over 45% in size
Outline: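 HepG2 cells stably carrying hCAR and CYP2B6-2.2kb reporter, stimulated with 50 nM CITCO and compounds at 15 concentrations for 23 h at 37 C. Viability measured by CellTiter-Fluor fluorescence.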

[10] = target: Nuclear receptor subfamily 1 group I member 3 (Homo sapiens) (UniProt Q14994); assay: qHTS assay to identify small molecule antagonists of the constitutive androstane receptor (CAR) signaling pathway (AID 1224838); also: nearly all actives have a fitted effect of over 40% in size
Outline: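 HepG2 cells stably carrying hCAR and a CYP2B6-2.2kb luciferase reporter, seeded 4 hrs before compound (15 concentrations). Stimulated with 50 nM CITCO for 24 hr at 37 C. ONE-Glo luminescence read after 30 min at room temperature.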

[11] = target: Nuclear receptor subfamily 1 group I member 3 (Homo sapiens) (UniProt Q14994); assay: qHTS assay to identify small molecule agonists of the constitutive androstane receptor (CAR) signaling pathway (AID 1224839); also: series mostly up to about 92 µM; nearly all actives have a fitted effect of over 15% in size
Outline: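 Stable hCAR/CYP2B6-2.2kb HepG2 line in DMEM with 10% FBS; compounds (15 concentrations) and 0.75 uM PK11195 final, 24 h at 37 C/5% CO2, then ONE-Glo luminescence after 30 min.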

[12] = qHTS assay to identify small molecule antagonists of the estrogen related receptor signaling pathway with the pleiotropic PPARgamma coactivator (PGC) from Tox21 10K library - cell viability counter screen (AID 1224840; active = well fitted cell-killing curve with a large enough effect in the repeat runs, not every such curve was filed as active; also: nearly all actives have a fitted effect of over 40% in size)
Outline: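 PGC/ERR cells (2,000/well) plated 6 h, then compound-treated for 17.5 h at 37 C. Viability measured by CellTiter-Fluor fluorescence after 30 min at 37 C, multiplexed with the pathway assay.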

[13] = target: Thyrotropin receptor (Homo sapiens) (UniProt P16473); assay: qHTS assay to identify small molecule agonists of the thyroid stimulating hormone receptor (TSHR) signaling pathway (AID 1224843; calls by dose curve; also: nearly all actives have a fitted effect of over 45% in size)
Outline: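 TSHR-expressing HEK293 cells (800 per well) were exposed to compounds for 30 min at room temperature. cAMP was then detected by HTRF competition with cAMP-d2 and anti-cAMP cryptate, read after 1 h at room temperature. Fifteen concentrations, triplicate.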

[14] = qHTS assay to identify small molecule agonists of the hypoxia (HIF-1) signaling pathway - cell viability counter screen (AID 1224844; calls by dose curve; also: nearly all actives have a fitted effect of over 50% in size)
Outline: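 HRE-bla ME-180 cells, 2,000/well in 0.5% dialyzed FBS medium, treated 17 h at 37C with compounds. Viability read in the same wells as the bla reporter, by CellTiter-Glo luminescence after 30 min at room temperature.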

[15] = qHTS assay to identify small molecule agonists of H2AX (AID 1224845; active = well fitted activation curve with a large enough effect in the signal ratio in the repeat runs, not every such curve was filed as active; the % refers to the signal ratio)
Outline: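 Wild-type CHO-K1 cells plated overnight, then exposed 3 hr at 37C to compounds at 15 concentrations (0.76% DMSO). Lysed, then HTRF anti-pH2AX(S139)-cryptate/anti-H2AX-d2 detection after 24 hr at room temperature; emissions 665 and 620 nm.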

[16] = qHTS assay to identify small molecule agonists of H2AX - cell viability counter screen (AID 1224847; calls by dose curve; also: top concentration of the series differs between compounds; nearly all actives have a fitted effect of over 30% in size)
Outline: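 Viability of CHO-K1 (wild type) cells after 3 hr compound exposure was measured by CellTiter-Glo luminescence.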

[17] = qHTS assay to identify small molecule agonists of the hypoxia (HIF-1) signaling pathway (AID 1224846; active = well fitted activation curve with a large enough effect in the signal ratio in the repeat runs, not every such curve was filed as active; the % refers to the signal ratio)
Outline: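 HRE-bla ME-180 beta-lactamase reporter cells in medium with 0.5% dialyzed FBS, pre-incubated 5 h then exposed to compounds 17 h at 37C, 5% CO2; reporter induction read with CCF4-AM FRET substrate.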

[18] = qHTS assay to identify small molecule agonists of the estrogen related receptor signaling pathway with the pleiotropic PPARgamma coactivator (PGC) from Tox21 10K library (AID 1224842); also: nearly all actives have a fitted effect of over 15% in size
Outline: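 PGC/ERR reporter cells (NTP line) were seeded 2,000 per well, rested 6 h at 37 C/5% CO2, then pin-dosed with compounds in DMSO for 18 h at 37 C; luciferase read by One-Glo luminescence after 30 min at room temperature.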

[19] = qHTS assay to identify small molecule antagonists of the estrogen related receptor (ERR) signaling pathway from Tox21 library (AID 1224848); also: nearly all actives have a fitted effect of over 50% in size
Outline: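 Cells: ERR line, 2,000/well; 6 h preincubation 37 C/5% CO2. Cpd in DMSO via pin tool; 18 h, 37 C. ONE-Glo, 30 min RT, luminescence.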

Measured: Potency

Sequence of Nuclear receptor subfamily 1 group I member 3 (Homo sapiens) (Q14994 whole entry, looked up): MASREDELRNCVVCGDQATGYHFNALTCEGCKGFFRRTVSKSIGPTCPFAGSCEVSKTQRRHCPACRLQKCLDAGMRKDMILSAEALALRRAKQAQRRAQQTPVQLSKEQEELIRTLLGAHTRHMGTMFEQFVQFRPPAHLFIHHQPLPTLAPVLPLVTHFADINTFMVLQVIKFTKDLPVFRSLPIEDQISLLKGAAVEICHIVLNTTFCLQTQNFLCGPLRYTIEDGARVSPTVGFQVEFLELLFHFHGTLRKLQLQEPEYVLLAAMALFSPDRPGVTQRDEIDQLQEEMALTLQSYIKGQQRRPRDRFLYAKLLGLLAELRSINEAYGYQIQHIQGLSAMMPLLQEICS
Sequence of Thyrotropin receptor (Homo sapiens) (P16473 whole entry, looked up): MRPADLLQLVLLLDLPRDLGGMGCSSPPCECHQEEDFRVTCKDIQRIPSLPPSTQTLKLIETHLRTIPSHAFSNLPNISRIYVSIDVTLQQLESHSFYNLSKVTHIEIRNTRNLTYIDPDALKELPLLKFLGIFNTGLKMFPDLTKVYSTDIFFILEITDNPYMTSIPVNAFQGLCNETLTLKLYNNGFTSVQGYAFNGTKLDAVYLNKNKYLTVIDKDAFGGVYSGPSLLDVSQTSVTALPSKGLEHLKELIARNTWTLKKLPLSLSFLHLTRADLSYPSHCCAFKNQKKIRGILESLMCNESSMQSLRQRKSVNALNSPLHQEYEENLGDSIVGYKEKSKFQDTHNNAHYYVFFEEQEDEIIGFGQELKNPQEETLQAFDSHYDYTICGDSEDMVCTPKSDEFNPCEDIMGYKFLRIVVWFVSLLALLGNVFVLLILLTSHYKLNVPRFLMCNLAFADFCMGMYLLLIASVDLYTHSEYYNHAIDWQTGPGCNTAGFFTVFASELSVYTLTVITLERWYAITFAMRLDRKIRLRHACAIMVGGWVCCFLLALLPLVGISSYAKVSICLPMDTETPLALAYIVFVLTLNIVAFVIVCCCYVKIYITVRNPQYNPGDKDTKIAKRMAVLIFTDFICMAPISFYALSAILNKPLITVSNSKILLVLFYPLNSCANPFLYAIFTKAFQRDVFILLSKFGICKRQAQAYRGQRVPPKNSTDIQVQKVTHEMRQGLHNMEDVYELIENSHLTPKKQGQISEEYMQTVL
Sequence of Retinoic acid receptor RXR-alpha (Homo sapiens) (P19793 whole entry, looked up): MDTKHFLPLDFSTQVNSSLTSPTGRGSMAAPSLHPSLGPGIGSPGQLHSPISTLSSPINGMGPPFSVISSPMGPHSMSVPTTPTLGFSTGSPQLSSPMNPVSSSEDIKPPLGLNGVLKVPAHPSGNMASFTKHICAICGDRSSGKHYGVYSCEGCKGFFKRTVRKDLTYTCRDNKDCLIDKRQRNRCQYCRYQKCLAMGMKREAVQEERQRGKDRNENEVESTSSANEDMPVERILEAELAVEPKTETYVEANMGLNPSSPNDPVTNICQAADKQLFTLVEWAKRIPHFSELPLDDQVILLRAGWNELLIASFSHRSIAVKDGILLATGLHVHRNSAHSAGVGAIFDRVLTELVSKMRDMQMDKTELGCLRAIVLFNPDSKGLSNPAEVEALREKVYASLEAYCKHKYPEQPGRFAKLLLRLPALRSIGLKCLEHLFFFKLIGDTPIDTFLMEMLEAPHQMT
Sequence of Luciferin 4-monooxygenase (Photinus pyralis) (P08659 whole entry, looked up): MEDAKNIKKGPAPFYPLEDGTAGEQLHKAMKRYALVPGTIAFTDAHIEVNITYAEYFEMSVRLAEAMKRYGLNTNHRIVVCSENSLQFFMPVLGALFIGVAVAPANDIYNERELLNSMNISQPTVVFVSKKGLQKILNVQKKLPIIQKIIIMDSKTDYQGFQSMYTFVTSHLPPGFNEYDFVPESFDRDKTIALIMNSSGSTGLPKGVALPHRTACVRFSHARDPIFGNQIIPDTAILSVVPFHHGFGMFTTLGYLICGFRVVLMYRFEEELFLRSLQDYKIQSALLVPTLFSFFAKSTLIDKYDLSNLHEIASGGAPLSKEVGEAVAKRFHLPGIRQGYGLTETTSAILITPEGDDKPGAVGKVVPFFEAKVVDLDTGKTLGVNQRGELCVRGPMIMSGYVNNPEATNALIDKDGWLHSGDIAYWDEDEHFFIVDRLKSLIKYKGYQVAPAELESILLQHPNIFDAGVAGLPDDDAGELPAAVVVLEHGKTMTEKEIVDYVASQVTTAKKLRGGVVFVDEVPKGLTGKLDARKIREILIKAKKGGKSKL

CCC[C@@H]1C[C@@H](C(=O)N[C@@H]([C@H]2O[C@H](SC)[C@H](O)[C@@H](O)[C@H]2O)[C@@H](C)O)N(C)C1
not listed: [17] | [18] | [19]
inactive: all other assays above

C[C@@H](O)C(=O)O
not listed: [18] | [19]
inactive: all other assays above

CSc1cnccn1
not listed: [18] | [19]
inactive: all other assays above

C/C(=C1\CCOC(=O)S1)N(C=O)Cc1cnc(C)nc1N
not listed: [18] | [19]
inactive: all other assays above

COP(=O)(O)OP(=O)(O)OC
not listed: [18] | [19]
inactive: all other assays above

CC(=O)OC(C)=O
not listed: [18] | [19]
inactive: all other assays above

COc1cc2c(cc1OC)CN(C(=O)[C@H](C)N[C@@H](CCc1ccccc1)C(=O)O)[C@H](C(=O)O)C2
not listed: [15] | [18] | [19]
inactive: all other assays above

CN(C)CCCCl
not listed: [18] | [19]
inactive: all other assays above

CCC(C(=O)OCCN1CCOC(c2ccccc2)C1C)c1ccccc1 (stereo not given)
not listed: [13] | [16] | [19]
inactive: all other assays above

CC1(C)[C@H]2CC[C@](C)(C2)[C@H]1O
not listed: [18] | [19]
inactive: all other assays above

CC(C)Nc1ccccc1
not listed: [18] | [19]
inactive: all other assays above

CC(C)(CO)C(O)C(=O)NCCCO (stereo not given)
not listed: [17]
inactive: all other assays above

CC(C)=CCC[C@@](C)(O)[C@H]1CC=C(C)CC1
not listed: [18] | [19]
inactive: all other assays above

Nc1nc(-c2ccccc2)c(Br)c(=O)[nH]1
inactive: all assays above

CCCCCCCCCOC(=O)c1ccccc1C(=O)OCCCCCCCCC
not listed: [18] | [19]
inactive: all other assays above
